Reference: PubChem BioAssay AID1159580 (chemical genetic matrix, 2015)
About 2,000 (36%) of roughly 5,500 compounds were called active. Roughly 18% stayed inconclusive and do not appear here. Cut-off read from the data, not from the text of the source: active = normalized growth mostly below about 0.91 (no sharp cut-off); inconclusive = no clear call, values can overlap the other calls; inactive = mostly above about 0.92. Some of the results follow.

Experiment: chemical genetic growth profiling, strain panel (AID 1159580);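 note: tested at 20 µM; growth read once vehicle control cultures reached saturation at 30 °C; 1 = growth at the plate median or of vehicle wells; lower values mean less growth of the strain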
Settings: growth OD

Measured: normalized growth

CS(=O)(=O)c1ccc(C2=C(c3ccccc3)C(=O)OC2)cc1
inactive: S. cerevisiae deletion strains, locus YJR066W, strain TOR1, hits give low values 0.97 | S. cerevisiae deletion strains, locus YJR075W, strain HOC1, hits give low values 0.992 | S. cerevisiae deletion strains, locus YKL009W, strain mrt4, hits give low values 0.949 | S. cerevisiae deletion strains, locus YKL068W, hits give low values 0.983 | S. cerevisiae deletion strains, locus YKL085W, strain MDH1 (second series), hits give low values 0.979 | S. cerevisiae deletion strains, locus YKL085W, strain MDH1, hits give low values 0.979 | S. cerevisiae deletion strains, locus YKL160W, strain elf1, hits give low values 0.988 | S. cerevisiae deletion strains, locus YKL190W, strain CNB1, hits give low values 0.98 | S. cerevisiae deletion strains, locus YKR001C, strain vps1, hits give low values 0.987 | S. cerevisiae deletion strains, locus YKR026C, strain gcn3, hits give low values 0.983 | S. cerevisiae deletion strains, locus YKR091W, strain srl3, hits give low values 0.961 | S. cerevisiae deletion strains, locus YLL001W, strain dnm1, hits give low values 0.999 | S. cerevisiae deletion strains, locus YLL026W, hits give low values 0.985 | S. cerevisiae deletion strains, locus YLL041C, strain sdh2, hits give low values 0.994 | S. cerevisiae deletion strains, locus YLR027C, strain aat2, hits give low values 0.978 | S. cerevisiae deletion strains, locus YLR039C, strain RIC1, hits give low values 0.951 | S. cerevisiae deletion strains, locus YLR058C, strain SHM2, hits give low values 1 | S. cerevisiae deletion strains, locus YLR102C, strain apc9, hits give low values 0.992 | S. cerevisiae deletion strains, locus YLR113W, strain HOG1, hits give low values 1.01 | S. cerevisiae deletion strains, locus YLR221C, strain rsa3, hits give low values 0.974 | S. cerevisiae deletion strains, locus YLR258W, strain gsy2, hits give low values 0.988 | S. cerevisiae deletion strains, locus YLR262C, strain YPT6 (second series), hits give low values 0.96 | S. cerevisiae deletion strains, locus YLR262C, strain YPT6, hits give low values 0.965 | S. cerevisiae deletion strains, locus YLR268W, strain sec22, hits give low values 0.971 | S. cerevisiae deletion strains, locus YLR320W, strain mms22, hits give low values 0.991 | S. cerevisiae deletion strains, locus YLR330W, strain CHS5, hits give low values 0.986 | S. cerevisiae deletion strains, locus YLR342W, strain FKS1 (second series), hits give low values 1.01 | S. cerevisiae deletion strains, locus YLR342W, strain FKS1, hits give low values 0.966 | S. cerevisiae deletion strains, locus YLR357W, strain rsc2, hits give low values 0.955 | S. cerevisiae deletion strains, locus YLR370C, strain arc18, hits give low values 0.971 | S. cerevisiae deletion strains, locus YLR371W, strain rom2, hits give low values 0.981 | S. cerevisiae deletion strains, locus YLR384C, strain iki3, hits give low values 0.992 | S. cerevisiae deletion strains, locus YLR418C, strain cdc73, hits give low values 0.987 | S. cerevisiae deletion strains, locus YML016C, strain PPZ1, hits give low values 1 | S. cerevisiae deletion strains, locus YML032C, strain rad52, hits give low values 0.97 | S. cerevisiae deletion strains, locus YML120C, strain ndi1, hits give low values 0.959 | S. cerevisiae deletion strains, locus YML124C, strain tub3, hits give low values 0.989 | S. cerevisiae deletion strains, locus YMR058W, strain fet3, hits give low values 0.978 | S. cerevisiae deletion strains, locus YMR078C, strain ctf18, hits give low values 0.985 | S. cerevisiae deletion strains, locus YMR125W, strain sto1, hits give low values 0.961 | S. cerevisiae deletion strains, locus YMR129W, hits give low values 0.988 | S. cerevisiae deletion strains, locus YMR205C, strain PFK2, hits give low values 0.986 | S. cerevisiae deletion strains, locus YMR223W, strain ubp8, hits give low values 0.982 | S. cerevisiae deletion strains, locus YMR231W, strain pep5, hits give low values 0.992 | S. cerevisiae deletion strains, locus YMR263W, strain SAP30, hits give low values 0.958 | S. cerevisiae deletion strains, locus YMR307W, strain GAS1, hits give low values 0.998 | S. cerevisiae deletion strains, locus YNL067W, strain RPL9B, hits give low values 0.953 | S. cerevisiae deletion strains, locus YNL071W, strain lat1, hits give low values 0.979 | S. cerevisiae deletion strains, locus YNL128W, strain TEP1, hits give low values 0.985 | S. cerevisiae deletion strains, locus YNL153C, strain GIM3, hits give low values 0.994 | S. cerevisiae deletion strains, locus YNL183C, strain NPR1, hits give low values 0.984 | S. cerevisiae deletion strains, locus YNL209W, strain ssb2, hits give low values 0.951 | S. cerevisiae deletion strains, locus YNL233W, strain BNI4, hits give low values 0.992 | S. cerevisiae deletion strains, locus YNL248C, strain rpa49, hits give low values 0.965 | S. cerevisiae deletion strains, locus YNL250W, strain rad50, hits give low values 0.995 | S. cerevisiae deletion strains, locus YNL271C, strain bni1, hits give low values 0.971 | S. cerevisiae deletion strains, locus YNL298W, strain CLA4, hits give low values 0.99 | S. cerevisiae deletion strains, locus YNL307C, strain MCK1, hits give low values 0.986 | S. cerevisiae deletion strains, locus YNL322C, strain KRE1 (second series), hits give low values 0.97 | S. cerevisiae deletion strains, locus YNL322C, strain KRE1, hits give low values 0.994 | S. cerevisiae deletion strains, locus YNR049C, strain mso1, hits give low values 0.964 | S. cerevisiae deletion strains, locus YNR052C, strain pop2, hits give low values 0.975 | S. cerevisiae deletion strains, locus YOL006C, strain TOP1, hits give low values 0.91 | S. cerevisiae deletion strains, locus YOL012C, strain htz1 1.22 | S. cerevisiae deletion strains, locus YOL147C, strain pex11, hits give low values 0.995 | S. cerevisiae deletion strains, locus YOR001W, strain rrp6, hits give low values 0.979 | S. cerevisiae deletion strains, locus YOR061W, strain CKA2, hits give low values 1 | S. cerevisiae deletion strains, locus YOR069W, strain VPS5, hits give low values 1 | S. cerevisiae deletion strains, locus YOR070C, strain gyp1, hits give low values 0.977 | S. cerevisiae deletion strains, locus YOR080W, strain dia2, hits give low values 0.962 | S. cerevisiae deletion strains, locus YOR083W, strain WHI5, hits give low values 0.975 | S. cerevisiae deletion strains, locus YOR106W, strain vam3, hits give low values 0.968 | S. cerevisiae deletion strains, locus YOR136W, strain idh2, hits give low values 0.992 | S. cerevisiae deletion strains, locus YOR144C, strain elg1, hits give low values 0.975 | S. cerevisiae deletion strains, locus YOR184W, strain ser1, hits give low values 0.975 | S. cerevisiae deletion strains, locus YOR231W, strain MKK1, hits give low values 1.03 | S. cerevisiae deletion strains, locus YOR265W, strain rbl2, hits give low values 0.973 | S. cerevisiae deletion strains, locus YOR270C, strain vph1, hits give low values 0.933 | S. cerevisiae deletion strains, locus YOR290C, strain snf2, hits give low values 0.972 | S. cerevisiae deletion strains, locus YOR316C, strain cot1, hits give low values 0.987 | S. cerevisiae deletion strains, locus YPL051W, strain arl3, hits give low values 0.986 | S. cerevisiae deletion strains, locus YPL055C, strain LGE1, hits give low values 0.957 | S. cerevisiae deletion strains, locus YPL078C, strain atp4, hits give low values 0.986 | S. cerevisiae deletion strains, locus YPL106C, strain sse1, hits give low values 0.942 | S. cerevisiae deletion strains, locus YPL240C, strain hsp82, hits give low values 0.969 | S. cerevisiae deletion strains, locus YPL241C, strain CIN2, hits give low values 0.994 | S. cerevisiae deletion strains, locus YPL256C, strain CLN2, hits give low values 1.06 | S. cerevisiae deletion strains, locus YPR141C, strain kar3, hits give low values 0.98 | S. cerevisiae deletion strains, locus YPR163C, strain tif3, hits give low values 0.989 | S. cerevisiae deletion strains, locus YPR167C, strain met16, hits give low values 0.978 | S. cerevisiae deletion strains, strain wtn01, hits give low values 0.985 | S. cerevisiae strains, strain wild type, hits give low values 0.989
